Experimental data published in the supplement of paper PMC3898565.
± gives the uncertainty stated by the source.
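Also: viable cell number estimated from Alamar Blue fluorescence read at 560/90, part of a single-dose primary screen of an FDA-approved drug library.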

These compounds were tested on U87 (assay: cell viability relative to vehicle control; higher = less growth inhibition (less active)). Conditions: 10 µM; 72 h.
`CN(C/C=C/C#CC(C)(C)C)Cc1cccc2ccccc12` was tested, and the cell viability was 103 ± 1.4%.
In the case of `COc1ccc(CC(C)NCC(O)c2ccc(O)c(NC=O)c2)cc1` (centres undefined), the cell viability is reported as 98.7 ± 1.3%.
Work on `CCOC(=O)C1=C(C)NC(C)=C(C(=O)OCC)C1c1ccccc1/C=C/C(=O)OC(C)(C)C` yielded a cell viability of 98.85 ± 0.96%.
With `O=c1ncc(F)c[nH]1` [5-fluoro-2-pyrimidone] the cell viability was 106.8 ± 0.67%.
For `CS(=O)(=O)c1ccc(C2=C(c3ccccc3)C(=O)OC2)cc1`, the cell viability was 107.7 ± 0.87%.
With `CO[C@H]1/C=C/O[C@@]2(C)Oc3c(C)c(O)c4c(O)c(c(/C=N/N5CCN(C6CCCC6)CC5)c(O)c4c3C2=O)NC(=O)/C(C)=C\C=C\[C@H](C)[C@H](O)[C@@H](C)[C@@H](O)[C@@H](C)[C@H](OC(C)=O)[C@@H]1C` the cell viability was 93.7 ± 1.3%.
Work on `CN1C(=O)CC[C@H]1c1cccnc1` [(-)-Cotinine] yielded a cell viability of 94.6 ± 10%.
With `Cc1c(O)cccc1C(=O)N[C@@H](CSc1ccccc1)[C@H](O)CN1C[C@H]2CCCC[C@H]2C[C@H]1C(=O)NC(C)(C)C` the cell viability was 102.1 ± 1%.
For `Cc1ncc([N+](=O)[O-])n1CC(O)CCl` (centres undefined), the cell viability was 91.08 ± 0.44%.
Work on `NC1CCN(c2cccc(Cl)n2)CC1` yielded a cell viability of 97.7 ± 4%.
In the case of `CN1CCC(=C2c3ccccc3C=Cc3ccccc32)CC1` [Cyproheptadine], the cell viability is reported as 103.33 ± 0.068%.
`CCCc1nc(C(C)(C)O)c(C(=O)OCc2oc(=O)oc2C)n1Cc1ccc(-c2ccccc2-c2nnn[nH]2)cc1` gave a cell viability of 102 ± 1.9%.
For `OCCN1CCN(CCCN2c3ccccc3Sc3ccc(C(F)(F)F)cc32)CC1` [Fluphenazine], the cell viability was 104.3 ± 0.93%.
`CCC1=C[C@H]2CN(C1)Cc1c([nH]c3ccccc13)[C@@](C(=O)OC)(c1cc3c(cc1OC)N(C)[C@H]1[C@@](O)(C(=O)OC)[C@H](OC(C)=O)[C@]4(CC)C=CCN5CC[C@]31[C@@H]54)C2` [Vinorelbine Bitatrate] gave a cell viability of 18 ± 5%.
Compound `Cc1cccc(Nc2ccncc2S(=O)(=O)NC(=O)NC(C)C)c1` has a cell viability of 124 ± 2.1%.
Compound `CC(=O)N1CCN(c2ccc(OCC3COC(Cn4ccnc4)(c4ccc(Cl)cc4Cl)O3)cc2)CC1` (centres undefined) [Ketoconazole] has a cell viability of 94.3 ± 13%.
For `O=C1N(c2ccccc2)c2ccccc2C1(Cc1ccncc1)Cc1ccncc1`, the cell viability was 106 ± 2.1%.
For `COC(=O)Nc1nc2cc(C(=O)c3ccc(F)cc3)ccc2[nH]1`, the cell viability was 30 ± 7.6%.
With `O=C1N[C@H](C(=O)O)CS1` [4-Thiazolidinecarboxylic acid, 2-oxo-, (R)- [CAS]] the cell viability was 101.1 ± 0.43%.
Compound `CN=C(N)NCCC[C@H](N)C(=O)O` [L-Ornithine, N5-[imino(methylamino)methyl]-[CAS]] has a cell viability of 104.9 ± 0.88%.
In the case of `COc1ccc2c3c1O[C@H]1C[C@@H](O)C=C[C@@]31CCN(C)C2` [Galanthamine], the cell viability is reported as 100 ± 0.85%.
`CCCCC1=NC2(CCCC2)C(=O)N1Cc1ccc(-c2ccccc2-c2nnn[nH]2)cc1` gave a cell viability of 98 ± 3.2%.
Work on `CCCc1nc(C)c2c(=O)nc(-c3cc(S(=O)(=O)N4CCN(CC)CC4)ccc3OCC)[nH]n12` yielded a cell viability of 107.7 ± 0.41%.
For `CC(=O)NCCCCCCNC(C)=O`, the cell viability was 103.9 ± 0.65%.
Compound `CC[C@@]1(O)C(=O)OCc2c1cc1n(c2=O)Cc2cc3c(CN(C)C)c(O)ccc3nc2-1` has a cell viability of 24.1 ± 2%.
Compound `CCCCN1CCCC1CNC(=O)c1cc(C#N)c2ccccc2c1OC` (centres undefined) [Nafadotride] has a cell viability of 102 ± 1.5%.
`COC(=O)CCc1ccc(OCC(O)CNC(C)C)cc1` (centres undefined) was tested, and the cell viability was 128 ± 3%.
In the case of `O=C(O)C[C@H](O)C[C@H](O)/C=C/c1c(C2CC2)nc2ccccc2c1-c1ccc(F)cc1`, the cell viability is reported as 28.6 ± 3.1%.
`Clc1ccccc1C(c1ccccc1)(c1ccccc1)n1ccnc1` showed a cell viability of 107.5 ± 0.99%.
In the case of `CN(C)CCN(Cc1ccccc1)c1ccccn1`, the cell viability is reported as 96.4 ± 2.6%.
`NC(=O)c1cccnc1` gave a cell viability of 104.5 ± 1%.
`C#C[C@]1(O)CC[C@H]2[C@@H]3[C@H](C)CC4=C(CCC(=O)C4)[C@H]3CC[C@@]21C` was tested, and the cell viability was 106 ± 2.1%.
In the case of `COC(=O)C1=C(C)NC(C)=C(C(=O)OCC(C)C)C1c1ccccc1[N+](=O)[O-]` (centres undefined) [Nisoldipine], the cell viability is reported as 48.4 ± 5%.
Work on `O=C1CC2(CCCC2)CC(=O)N1CCNCC1COc2ccccc2O1` (centres undefined) yielded a cell viability of 110.4 ± 0.75%.
Compound `CC(=O)NC[C@H]1CN(c2ccc(N3CCOCC3)c(F)c2)C(=O)O1` has a cell viability of 103 ± 1.8%.
Work on `CN1[C@@H](CC(=O)c2ccccc2)CCC[C@H]1C[C@H](O)c1ccccc1` yielded a cell viability of 98.58 ± 0.82%.
In the case of `CCCN1CCCC[C@H]1C(=O)Nc1c(C)cccc1C`, the cell viability is reported as 107 ± 1.1%.
Compound `C#C[C@]1(O)CC[C@H]2[C@@H]3CCC4=CC(=O)CC[C@@H]4[C@H]3CC[C@@]21CC` has a cell viability of 105.5 ± 0.58%.
Compound `COC(=O)C1=C(C)NC(C)=C(C(=O)OC(C)C)C1c1cccc2nonc12` (centres undefined) has a cell viability of 104.2 ± 0.44%.
